Source: PubChem
Hits are enriched below; roughly 0.86% of the tested compounds scored in any of these assays.
RECQ1 inh-1 = inhibitors of human RECQ1 DNA helicase; Potency, µM (top dose mostly 57.3 µM), without a hit: top-dose activity, negative = inhibition, usual class: inhibitors; RECQ1 DNA unwinding, red fluorescence kinetic read; AID 2549; hit rate 0.54% among 240,000; P46063;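 also: plate controls were vehicle for no effect and no enzyme for full effect; nearly all actives have a fitted effect of over 30% in size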
Target sequence (P46063 whole entry, looked up): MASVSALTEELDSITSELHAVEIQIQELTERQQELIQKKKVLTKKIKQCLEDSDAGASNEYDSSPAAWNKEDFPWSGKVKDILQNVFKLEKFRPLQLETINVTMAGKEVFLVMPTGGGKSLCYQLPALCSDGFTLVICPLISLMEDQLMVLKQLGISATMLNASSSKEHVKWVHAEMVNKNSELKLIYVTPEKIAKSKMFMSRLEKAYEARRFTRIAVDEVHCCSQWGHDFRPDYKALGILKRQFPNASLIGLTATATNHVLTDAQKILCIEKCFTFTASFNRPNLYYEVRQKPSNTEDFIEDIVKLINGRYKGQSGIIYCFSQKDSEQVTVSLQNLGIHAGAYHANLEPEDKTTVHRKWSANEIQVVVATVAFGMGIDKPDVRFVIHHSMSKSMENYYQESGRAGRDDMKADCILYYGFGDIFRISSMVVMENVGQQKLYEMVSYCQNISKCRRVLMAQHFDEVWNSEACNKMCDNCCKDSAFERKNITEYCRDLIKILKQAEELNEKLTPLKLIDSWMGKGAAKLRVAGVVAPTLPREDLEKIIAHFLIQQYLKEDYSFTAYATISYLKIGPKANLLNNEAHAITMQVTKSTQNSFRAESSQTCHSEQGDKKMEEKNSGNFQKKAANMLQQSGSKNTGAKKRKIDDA
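50 nM RECQ1T1 preincubated 15 min with compound in Tris pH 8.0 buffer with MgCl2, DTT, Tween-20 and 2.5 ug/ml poly(dI-dC); started with 200 nM TAMRA/BHQ-2 forked duplex and 2 mM ATP. Unwinding read as fluorescence (525/598 nm), two reads 2 h apart.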
FEN1 inh = inhibitors of human flap endonuclease 1; Potency, µM (titrated, usually from 114 µM), inactives show at the highest dose activity change, negative = inhibition, most hits filed as inhibitors; P39748; Recombinant FEN1 flap cleavage, fluorescence, 15 min; AID 588795; hit rate 0.35% among 390,000; also: nearly all actives have a fitted effect of over 65% in size
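Concentration–response screening of FEN1 (10 nM): 15 min compound preincubation at room temperature, reaction started with 50 nM substrate and read at 0 and 15 min. Corrected, normalized data were fitted by a four-parameter Hill equation.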
GLS inhibitor = glutaminase GLS (human) inhibition. O94925. GLS enzymatic activity, qHTS titration. Potency, µM (highest dose often 45.5 µM), inactives show at the top dose activity change, negative = inhibition, hits mostly inhibitors. hit rate 0.21% among 410,000. AID 624170
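Enzyme dispensed in phosphate buffer (45 mM, pH 8.2, 0.02% Tween-20), compounds pinned in, then 1 mM L-glutamine solution and the glutamate oxidase–HRP–Amplex Red mix added; fluorescence read immediately and again after 30 min at room temperature.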
Tb PGK inh = inhibitors of T. brucei phosphoglycerate kinase; P07378; PGK/GAPDH coupled, Kinase-Glo luminescence, 60 min; Potency, µM (series often up to 57.5 µM), for inactives: at the highest dose activity change, negative = inhibition, actives largely listed as inhibitors; hit rate 0.043% among 380,000; AID 602233; also: nearly all actives have a fitted effect of over 60% in size
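Luminescent ATP detection (Kinase-Glo Plus) follows a 60-minute room-temperature incubation, with wells lacking PGK as controls. Buffer: 100 mM TEA (pH 7.6), 5 mM MgCl2, 0.01% Tween-20. Coupling enzyme GAPDH (100 nM final) supplies unstable 1,3-BPG in-well.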
BLM inh = Bloom syndrome helicase (human) inhibition | Potency, µM (highest dose often 56.1 µM), inactives show top-dose activity change, negative = inhibition, usual class: inhibitors | recombinant BLM DNA unwinding, fluorescence dequenching | hit rate 0.2% among 350,000 | P54132 | AID 2528;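 also: plate controls were vehicle for no effect and no enzyme for full effect; nearly all actives have a fitted effect of over 35% in size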
APE1 inh = blocks human APE1 abasic DNA cleavage. Potency, µM (top dose mostly 65.8 µM), inactives show top-dose activity change, negative = inhibition, actives largely listed as inhibitors. P27695. AID 2517. recombinant APE1, TAMRA/BHQ-2 abasic DNA cleavage fluorescence. hit rate 0.35% among 350,000;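 also: plate controls were vehicle for no effect and reference inhibitor for full effect; nearly all actives have a fitted effect of over 55% in size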
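Substrate: short duplex with […] THF abasic site, 5'-TAMRA and 3'-BHQ-2, 50 nM final. APE1 at 0.75 nM, preincubated 15 min RT with compound. Fluorescence increase from first to third read measured activity.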
RECQ1 conf = confirmation of human RECQ1 helicase inhibitors. RECQ1 helicase DNA unwinding, fluorescence. shares compounds with RECQ1 inh-1. Potency, µM (top dose mostly 229 µM), for the others: at the top dose activity change, negative = inhibition, usual class: inhibitors. hit rate 28% among 610; also: nearly all actives have a fitted effect of over 45% in size
ADP FP counter = ADP displacement flagged in RECQ1 inhibitor counter-screen | shares compounds with RECQ1 inh-1 | ADP fluorescence polarization displacement counterscreen | Potency, µM (doses to about 228 µM), for the others: top-dose activity change, negative = inhibition, hits mostly inhibitors | hit rate 27% among 530 | AID 2711; also: nearly all actives have a fitted effect of over 45% in size
RECQ1 inh-2 = blocks human RECQ1 DNA unwinding | shares compounds with RECQ1 inh-1 | recombinant RECQ1 DNA unwinding, red fluorescence | Potency, µM (top dose mostly 119 µM), without a hit: top-dose activity, negative = inhibition, actives largely listed as inhibitors | hit rate 15% among 1,100; also: nearly all actives have a fitted effect of over 50% in size
The depositor's hits bear a star; i = inactive; ? = inconclusive; nt = not tested or not shown; ! = a repeat was not active; [ ] = dose if it differs, or a comment. Calls follow the shape of the dose curve; as a rule, active = well fitted curve in the direction sought with a large enough effect; inconclusive = small, poorly fitted or top-dose-only effect, or another doubt; inactive = no such curve, though single readings can be large; an effect the other way counts as inactive or inconclusive. Unless noted, % is scaled to controls: 0 for no effect and ±100 for the full control effect; potency is read from the fitted curve at half-maximal effect.

SMILES	RECQ1 inh-1	FEN1 inh	GLS inhibitor	Tb PGK inh	BLM inh	APE1 inh	RECQ1 inh-2	others
COc1ccc(CN2C(=O)/C(=C/c3ccc(-c4ccc(Cl)c(C(=O)O)c4)o3)SC2=S)cc1	-16%	nt	nt	nt	2%	?	nt
CCCOc1ccc(Cc2nn3c(=O)/c(=C/c4ccco4)sc3nc2=O)cc1	25µM*	?	-8%	-27%	-4%	?	?
Cc1ccc(-n2nc(C)c3c2OC(N)=C(C#N)C3c2ccoc2)cc1 (stereo unspecified)	?	-3%	-5%	-2%	-6%	?	-7%
C[C@@H]1[C@H](c2ccccc2)OCCS(=O)(=O)N1Cc1ccccc1Br	nt	-25%	nt	nt	nt	nt	nt
O=c1[nH]c2cc3c(cc2cc1CN(Cc1cccs1)Cc1nnnn1Cc1ccco1)OCCO3	?	-9%	6%	-7%	-24%	40µM*	-13%
CC(Cc1ccc(O)c(O)c1)C(C)Cc1ccc(O)c(O)c1 (stereo unspecified)	2.2µM*	?	-26%	-3%	-14%	?	nt	RECQ1 conf=45µM*;ADP FP counter=8.9µM*
COc1ccc(/C=N/Nc2cc(C)nc(N)n2)cc1	0%	0%	6%	-1%	-1%	-9%	nt
Cc1cc2nc3c(=O)[nH]c(=O)nc-3n(CC(O)C(O)C(O)CO)c2cc1C (stereo unspecified)	35µM*!	nt	8%	nt	-5%	?	nt	RECQ1 conf=112µM*;ADP FP counter=45µM*
CC(C)Cn1cc(C(=O)N2CCN(c3cccc(Cl)c3)CC2)c2c3ccccc3n(C)c2c1=O	nt	7%	-1%	i	-12%	nt	nt
CCS(=O)(=O)C1=NN2C(=N)/C(=C\c3ccc(OC(=O)c4ccco4)c(Br)c3)C(=O)N=C2S1	nt	nt	nt	nt	-17%	-22%	nt
O=C(O)c1cc(-c2ccc(/C=C3/SC(=S)N(Cc4ccccc4)C3=O)o2)ccc1Cl	6.3µM*	-15%	0%	-20%	-8%	?	nt	RECQ1 conf=?
O=C(CCc1ccccc1)NC(=S)Nc1cc(C(F)(F)F)ccc1N1CCOCC1	?	-2%	-2%	i	-11%	15%	-9%
Cc1ccc(-n2sc3cc(F)ccc3c2=O)c(C)c1	nt	nt	?	1%	nt	nt	nt
COc1ccc(C(NC(=O)COc2ccc(C#N)cc2)c2ccc(OC)cc2)cc1	nt	-16%	nt	nt	nt	nt	nt
COc1cccc(Nc2nc(N)c([N+](=O)[O-])c(NCc3ccccc3)n2)c1	?	-12%	10%	3%	?	-3%	50µM*
C/C(=N\NC(=O)c1ccncc1)c1cc2ccccc2oc1=O	-4%	8%	24%	-2%	1%	2%	nt
CC(C)=C(C#N)c1nc2ccccc2s1	10µM*	7%	5%	-1%[11.5 µM]	-2%	-4%	-10%
Cc1nc2ccn(Cc3cccs3)c(=O)c2cc1C(=O)NCc1ccc(Br)cc1	nt	-17%	6%	12%	-5%	nt	nt
N#C/C(=C\c1ccc(-c2ccc(C(=O)O)cc2)o1)c1nc2ccccc2[nH]1	?	45µM*	-12%	-2%	-13%	?	?
CCN=c1scc(C)n1/N=C/c1cc(Br)c(O)c(Br)c1	?	11%	-12%	-8%	-5%	-2%	nt
O=C(Nc1nccs1)[C@@H]1CC=C[C@@H]2CCN(C3CCCCC3)C(=O)[C@@H]21	nt	4%	nt	nt	nt	nt	nt
COc1ccc(-c2cn3c(n2)sc2cc(C(=O)NCCCN4CCN(C)CC4)ccc23)cc1	nt	17%	-5%	i	0%	nt	nt
C=CCc1ccccc1OCc1nc2ccccc2n1CC	nt	-17%	1%	6%	-6%	nt	nt
CS(=O)(=O)N1CCN(c2ccc([N+](=O)[O-])c(NCc3ccccc3)c2)CC1	-13%	0%	1%	i	-4%	-1%	nt
COc1cc2cc3c4c(cc(OC)c(OC)c4c2cc1OC)CCN3C	11µM*	nt	nt	nt	4µM*	?	nt	RECQ1 conf=?;ADP FP counter=69%
SMILES	RECQ1 inh-1	FEN1 inh	GLS inhibitor	Tb PGK inh	BLM inh	APE1 inh	RECQ1 inh-2	others
Cc1ccc(O)c(N=Cc2cc(Cc3ccccc3)cc([N+](=O)[O-])c2O)c1	13µM*	?	11µM*	-17%	-22%	-12%	?	RECQ1 conf=56µM*;ADP FP counter=45µM*
C(=C\c1nccc2ccccc12)/c1ccc(N2CCOCC2)cc1	nt	-17%	nt	nt	nt	nt	nt
C[n+]1c(-c2ccccc2)cc2c(=Cc3ccccc3)c3ccccc3n21	nt	?	-25%	-4%	nt	nt	nt
Cc1cc(C)c(CSc2nnc(C)n3c2cc2occc23)c(C)c1	nt	-22%	1%	-6%	-11%	nt	nt
O=C(COC(=O)CCC(NC(=O)OCc1ccccc1)C(=O)OCC(=O)Nc1ccccc1)Nc1ccccc1 (stereo unspecified)	?	-14%	0%	i	-6%	8%	-20%
COc1cc(O)c2c(c1)OC(C)(C)CC2=O	-17%	-4%	3%	i	-4%	1%	nt
CC(C)(C)n1ncc2c(=O)n(Cc3cc(C(F)(F)F)ccc3Cl)cnc21	nt	-26%	nt	nt	nt	1%	nt
COc1ccc(N(C)S(=O)(=O)c2ccc3c(c2)CCN3C(=O)CCC(=O)O)cc1	nt	2%	38%	i	0%	nt	nt
O=C(N/N=C/c1cccc(O)c1)c1cc(-c2ccccc2)nc2ccccc12	nt	-1%	2%	5%	-18%	7%	nt
CN(C)c1ccc(N=Cc2cccc3ccccc23)cc1	nt	-2%	nt	nt	nt	nt	nt
COc1cc(/C=C2\SC(=Nc3ccccc3)NC2=O)cc(Cl)c1O	nt	?	7%	-1%	-11%	-10%	nt
CC1CC2OC2/C=C\C=C/C(=O)Cc2c(Cl)c(O)cc(O)c2C(=O)O1 (stereo unspecified)	-3%	nt	nt	nt	-2%	0%	nt
Cc1ccc(-c2nc3cnccn3c2Nc2ccc(C(C)C)cc2)o1	nt	-29%	nt	nt	nt	nt	nt
